Reference: PubChem BioAssay AID1466 (National Center for Advancing Translational Sciences (NCATS), 2008)
Hit rate of the full screen: of about 200,000 compounds, about 10 (0.005%) were called active. About 8% were inconclusive and are not listed. Only a sample is shown. A number with no mark means an inactive call. The call rests on the fitted dose curve; in most records, active means well fitted inhibition curve with a large enough effect; inconclusive means small, poorly fitted or top-dose-only effect, or effect the other way, or another doubt; inactive means no such curve, though single readings can be large or run the other way.

target: Lysosomal alpha-glucosidase (Homo sapiens) (UniProt P10253); assay: qHTS Assay for Inhibitors of Human alpha-Glucosidase as a Potential Chaperone Treatment of Pompe Disease; details: purified human GAA, 4-MU-alpha-glucoside fluorescence; series mostly up to 76.9 µM; activity change, negative = inhibition: at the top concentration;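 further: plate controls were uninhibited enzyme wells for no effect and no-enzyme background for full effect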
Excerpt: NIH Chemical Genomics Center [NCGC] NIH Molecular Libraries Probe Production centers Network [MLPCN] MLPCN Grant: 1R03MH084841-01 Assay Submitter (PI): Wei Zheng NCGC Assay Overview: Alpha-glucosidase is responsible for hydrolysis of terminal, non-reducing 1,4-linked alpha-D-glucose residues with release of alpha-D-glucose. It is a lysosomal hydrolase that is required for the degradation of a small percentage (1-3%) of cellular glycogen in human. Deficiency of this enzyme results in glycogen-storage disease type II (GSDII), also referred to as Pompe disease, an autosomal recessive disorder. Structurally normal glycogen is accumulated in lysosomes and cytoplasm in affected patients, primarily in muscle tissues. Excessive glycogen storage within lysosomes may interrupt normal functioning of other organelles and leads to cellular injury. In turn, this leads to enlargement and dysfunction of the entire organ involved (eg, cardiomyopathy and muscle weakness). It has reported that the improper folding and trafficking of alpha-glucosidase resulting from the genetic mutations may account for a significant number of Pompe patients. […] We optimized this alpha-glucosidase assay in 1536-well plate format for identifying the novel small molecule inhibitors with the structures other than the sugar analogs in order to develop the new pharmacological chaperones.
NCGC Assay Protocol Summary: This is a fluorogenic enzyme assay with 4-methylumbelliferyl-alpha-D-[…] as the substrate and human alpha-glucosidase as the enzyme preparation. Upon the hydrolysis of this fluorogenic substrate, the resulting product, 1. 4-methyllumbelliferone, can be excited at 365 nm and emits at 440 nm which can be detected by a standard fluorescence plate reader. Data were normalized to the controls for basal activity (without enzyme) and 100% activity (with enzyme). In the AC50 values were determined from concentration-response data modeled with the standard Hill equation. Assay buffer: 50 mM citric acid (titrated with potassium phosphate to pH 5.0), 0.005% Tween-20, pH 5.0. (pH 5.0 is an optimal condition for this enzyme assay) 1536-well assay protocol for the human alpha-glucosidase: (1) Add 2 ul/well of enzyme (4 nM final) (2) Add 23 nL compounds in DMSO solution. The final titration was 0.7 nM to 77 uM. (3) Add 1 ul of substrate (400 uM final) (4) Incubate at room temperature for 20 min. (5) Add 2 ul stop solution (1M NaOH and 1M Glycine mixture, pH 10) (6) Detect the assay plate in a ViewLux plate reader (PerkinElmer) with Ex=365 nm and Em=440nm. Keywords: Alpha-glucosidase, Pompe Disease, pharmacological chaperone, chaperone therapy, high throughput screening, alpha-glucosidase inhibitor, MLSMR, MLSCN, NIH Roadmap, qHTS and NCGC

Point of comparison: `O=C(Nc1ccc(S(=O)(=O)Nc2nccs2)cc1)c1cc(=O)[nH]c2ccccc12`, activity change, negative = inhibition -5.51% [at 15.4 µM]. Against it:
- CC12C(=O)N(c3ccccc3)C(=O)C1C(c1ccccc1)N1CCCN12 (stereo not drawn) — lower, -7.1% [at 15.4 µM]
- Cc1c(CCC(=O)O)c(=O)oc2cc3occ(-c4ccccc4)c3cc12 — higher, 4.78% [at 15.4 µM]
- O=C(NC1C2CC3CC(C2)CC1C3)c1ccc(N2CCNCC2)c([N+](=O)[O-])c1 (stereo not drawn) — higher, -3.61% [at 15.4 µM]
- N#CC1=C(N)Oc2c(ccc3cccnc23)C1c1ccncc1 (stereo not drawn) — lower, -8.01% [at 15.4 µM]
- O=C(N/N=C/c1ccccn1)c1cccnc1 — lower, -6.66% [at 15.4 µM]
- COc1ccccc1C1CCN(C(=S)Nc2ccc(Br)cc2)CC1 — lower, -8.72% [at 15.4 µM]

Point of comparison: `CCOC(=O)c1ccc(NNC(C)=O)c([N+](=O)[O-])c1`, “activity change, negative = inhibition” value 9.25%. Against it:
- CSc1nc(C)nc(C2CC2)c1C#N — lower, -7.16%
- COc1ccc(C)cc1NC(=O)CSc1nnc(CC(=O)Nc2ccccc2F)n1C — lower, -0.43%
- C=CCc1ccc(OCC(O)CN2CCN(Cc3ccccc3)CC2)c(OC)c1 (stereo not drawn) — lower, -3.75%
- O=C(c1ccc(-c2ccccc2)cc1)C1CCCN(C(=O)c2cncs2)C1 (stereo not drawn) — lower, -8.3%
- Cc1n[nH]c(=O)n1-c1ccc(C(C)C)cc1 — lower, -9.22%
- O=C(COC(=O)c1ccncc1)c1ccccc1 — lower, 6.79%
- COC(=O)c1ccc(CN2CCN(CCCc3ccccc3)C(CCO)C2)cc1 (stereo not drawn) — lower, 1.82%
- Cc1cc(CO)nn1-c1ccc([N+](=O)[O-])cc1 — lower, -4.3%
- Cc1ccc2cc(CN(c3ccc(C)c(C)c3)S(C)(=O)=O)c(=O)[nH]c2c1 — lower, 3.2%
- O=C(Cc1ccccc1)N1CCN(S(=O)(=O)c2ccc([N+](=O)[O-])cc2)CC1 — lower, -1.15%
- CC(=O)c1c(-c2ccccc2)c2ccccc2[nH]c1=O — higher, 13.2%
- c1ccc(-c2cc(N3CCCCC3)c3ccccc3n2)cc1 — lower, -11.8%
- FC(F)(F)c1ccnc(Oc2ccc(C3=NCCS3)cc2)c1 — lower, -3.74%
- O=C(O)CC1=C(Nc2ccccc2)C(=O)N(c2ccccc2)C1c1ccc(Cl)cc1 (stereo not drawn) — lower, -3.27%
- CC1CCCN(CC(O)COc2ccc3c(c2)OCO3)C1 (stereo not drawn) — lower, -13.5%
- COc1ccc(/C=C/CN2CCN(Cc3ccc(C)cc3)C(CCO)C2)cc1 (stereo not drawn) — lower, 2.06%
- COc1cc(C)c(Cl)cc1S(=O)(=O)n1ccnc1 — lower, 2.25%
- CCOC(=O)C1(CC2CCCCO2)CCN(Cc2nc(-c3cccs3)oc2C)CC1 (stereo not drawn) — lower, -4.24%
- O=C(c1ccc(OC2CCN(Cc3ccccn3)CC2)cc1)N1CCCCCC1 — lower, 2.29%
- c1ccc(Cc2cc[n+](Cc3ccccc3)cc2)cc1 — lower, 1.18%
- Cc1nc(N)[nH]c(=O)c1Oc1cccc(C(F)(F)F)c1 — lower, 0.998%
- CC(C)Oc1ccc(CCc2nnc(SCC(=O)O)n2-c2ccccc2)cc1 — lower, -0.523%
- CCN(CC)P(=O)(Nc1ccc(SC(F)F)cc1)c1ccc(N(C)C)cc1NC(=O)c1ccco1 (stereo not drawn) — lower, -15.2%
- C=C(C)COc1ccc(-c2nc(N)ncc2-c2ccccc2OC)c(O)c1 — lower, -9.24%
- CCN(CCn1cccn1)Cc1nc(-c2ccc(C(=O)OC)cc2)no1 — lower, -1.77%
- O=C1Oc2ccccc2C(=O)/C1=C/c1ccccc1O — lower, 9.02%
- Cc1ccc(S(=O)(=O)N2CCOCC2)cc1C(=O)OC1CCCCC1=O (stereo not drawn) — lower, -13.9%
- COC(=O)c1sccc1NN1C(=O)c2ccccc2C1=O — lower, -1.37%
- CCc1ccc(-n2c(SCc3cc(=O)n4cc(Br)ccc4n3)nc3[nH]ncc3c2=O)cc1 — lower, -9.36%
- O=C(c1ccc(F)cc1)n1c(=S)nc2ccccn21 — lower, -7.36%
- COc1ccc(CN2CCCC(C(=O)c3ccc(Cl)cc3)C2)cc1Cn1cncn1 (stereo not drawn) — lower, -8.23%
- CS(=O)(=O)c1ccc2nnn(OCC(=O)Nc3cccc(C#N)c3)c2c1 — lower, -3.63%
- COc1ccc(OC)c(NC(=O)CN(Cc2ccc(Cl)cc2)S(C)(=O)=O)c1 — lower, -6.41%
- CCOC(=O)c1cnc2c(c(C)nn2CC)c1Cl — lower, 2.22%
- CCc1nc(C)cn1S(=O)(=O)c1cc([N+](=O)[O-])ccc1Cl — lower, 3.68%
- O=[N+]([O-])c1ccc(F)cc1Oc1nc(-c2cccnc2)nc2ccccc12 — lower, 1.6%
- COc1ccc(/C=C/C2=CC(C)(C)NC(=S)N2)c(OC)c1 — lower, -10.3%
- Cc1ccc(-c2nn(-c3cccc(F)c3)cc2CNCCc2ccncc2)o1 — lower, -3.04%
- Brc1ccc2nc(N3CCCC3)sc2c1 — lower, -7.16%
- COc1ccc(Cl)cc1N(CC(=O)N1CCCCC1)S(C)(=O)=O — lower, -2.73%
- Cn1nc(C(F)(F)F)cc1-c1ccc(/C=C(\C#N)C(=O)c2cccc(C(F)(F)F)c2)s1 — lower, -13.5%
- COc1ccc(C(=O)Nc2ccc(NC(=O)C(C)C)nc2)cc1 — higher, 10.4%
- CC1Cc2ccccc2N1C(=O)CSc1nnc(C2CC2)n1C (stereo not drawn) — lower, -3.65%
- Cc1nnsc1C(=O)NCc1c(F)cccc1Cl — lower, -5.04%
- Cc1cc(Cl)ccc1NNC(=O)c1snnc1C — lower, -0.766%
